From the supplement of paper PMC13392028
In all, about 4,100 sequences were measured (“RBNS R-value (6-mer enrichment in protein-bound RNA vs input library)”: median about 0.99, highest 2% from about 1.4 on). What follows is part of a selection rich in the highest values, with near analogues and random picks from the rest.

Test system: PfIESI-1 RRM domain (Plasmodium falciparum ortholog aa 875-1232, GST fusion)
Assay: RBNS R-value (6-mer enrichment in protein-bound RNA vs input library) (ratio); higher = stronger binding preference; the methods of the paper give 50 / 100 / 500 nM protein instead
Experimental: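 RNA Bind-n-Seq: recombinant GST-tagged IESI-1 RRM domain was incubated at room temperature with a random 40-nt in vitro transcribed RNA library at 250, 500 or 1000 nM protein. Bound RNA was pulled down on glutathione beads and sequenced. R-value is the enrichment of each 6-mer in the bound RNA relative to the input library. Each 6-mer sits inside the random 40-mer context, not as an isolated oligo. Values are replicate 1 only.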

Sequence: GAUUCG
- RBNS R-value (protein concentration: 250 nM): 1.43
- RBNS R-value (protein concentration: 500 nM): 1.44
- RBNS R-value (protein concentration: 1000 nM): 1.31

Sequence: ACGCCU
- RBNS R-value (protein concentration: 250 nM): 1.07
- RBNS R-value (protein concentration: 500 nM): 0.995
- RBNS R-value (protein concentration: 1000 nM): 1.03

Sequence: UCUGAU
- RBNS R-value (protein concentration: 250 nM): 1.88
- RBNS R-value (protein concentration: 500 nM): 1.98
- RBNS R-value (protein concentration: 1000 nM): 1.58

Sequence: UGAUGA
- RBNS R-value (protein concentration: 250 nM): 3.34
- RBNS R-value (protein concentration: 500 nM): 3.56
- RBNS R-value (protein concentration: 1000 nM): 2.48

Sequence: UACCGA
- RBNS R-value (protein concentration: 250 nM): 1.01
- RBNS R-value (protein concentration: 500 nM): 0.978
- RBNS R-value (protein concentration: 1000 nM): 0.96

Sequence: GAUUAA
- RBNS R-value (protein concentration: 250 nM): 1.24
- RBNS R-value (protein concentration: 500 nM): 1.42
- RBNS R-value (protein concentration: 1000 nM): 1.2

Sequence: GGGAGU
- RBNS R-value (protein concentration: 250 nM): 1.1
- RBNS R-value (protein concentration: 500 nM): 1.05
- RBNS R-value (protein concentration: 1000 nM): 1.09

Sequence: CCCGAG
- RBNS R-value (protein concentration: 250 nM): 1.66
- RBNS R-value (protein concentration: 500 nM): 1.29
- RBNS R-value (protein concentration: 1000 nM): 1.45

Sequence: GUGAGA
- RBNS R-value (protein concentration: 250 nM): 1.02
- RBNS R-value (protein concentration: 500 nM): 1.08
- RBNS R-value (protein concentration: 1000 nM): 1.1

Sequence: UGCGAC
- RBNS R-value (protein concentration: 250 nM): 1.06
- RBNS R-value (protein concentration: 500 nM): 1
- RBNS R-value (protein concentration: 1000 nM): 1

Sequence: UCGACU
- RBNS R-value (protein concentration: 250 nM): 0.956
- RBNS R-value (protein concentration: 500 nM): 0.919
- RBNS R-value (protein concentration: 1000 nM): 0.936

Sequence: GAAAAA
- RBNS R-value (protein concentration: 250 nM): 1.29
- RBNS R-value (protein concentration: 500 nM): 1.48
- RBNS R-value (protein concentration: 1000 nM): 1.37

Sequence: CCUCUA
- RBNS R-value (protein concentration: 250 nM): 0.848
- RBNS R-value (protein concentration: 500 nM): 0.783
- RBNS R-value (protein concentration: 1000 nM): 0.823

Sequence: UAUGAG
- RBNS R-value (protein concentration: 250 nM): 0.911
- RBNS R-value (protein concentration: 500 nM): 0.958
- RBNS R-value (protein concentration: 1000 nM): 0.958

Sequence: UGACAA
- RBNS R-value (protein concentration: 250 nM): 1.07
- RBNS R-value (protein concentration: 500 nM): 1.14
- RBNS R-value (protein concentration: 1000 nM): 1.08

Sequence: CCCGGC
- RBNS R-value (protein concentration: 250 nM): 1.27
- RBNS R-value (protein concentration: 500 nM): 1.14
- RBNS R-value (protein concentration: 1000 nM): 1.24

Sequence: GCUGAU
- RBNS R-value (protein concentration: 250 nM): 1.77
- RBNS R-value (protein concentration: 500 nM): 1.76
- RBNS R-value (protein concentration: 1000 nM): 1.47

Sequence: AUUUGG
- RBNS R-value (protein concentration: 250 nM): 1.1
- RBNS R-value (protein concentration: 500 nM): 1.17
- RBNS R-value (protein concentration: 1000 nM): 1.06

Sequence: CCGAUU
- RBNS R-value (protein concentration: 250 nM): 1.34
- RBNS R-value (protein concentration: 500 nM): 1.3
- RBNS R-value (protein concentration: 1000 nM): 1.23

Sequence: UUCGUU
- RBNS R-value (protein concentration: 250 nM): 0.853
- RBNS R-value (protein concentration: 500 nM): 0.817
- RBNS R-value (protein concentration: 1000 nM): 0.9

Sequence: UACCGG
- RBNS R-value (protein concentration: 250 nM): 0.983
- RBNS R-value (protein concentration: 500 nM): 0.914
- RBNS R-value (protein concentration: 1000 nM): 0.955

Sequence: UUUGAC
- RBNS R-value (protein concentration: 250 nM): 1.17
- RBNS R-value (protein concentration: 500 nM): 1.15
- RBNS R-value (protein concentration: 1000 nM): 1.12

Sequence: GGUCGG
- RBNS R-value (protein concentration: 250 nM): 0.934
- RBNS R-value (protein concentration: 500 nM): 0.838
- RBNS R-value (protein concentration: 1000 nM): 0.968

Sequence: AGGAUA
- RBNS R-value (protein concentration: 250 nM): 0.981
- RBNS R-value (protein concentration: 500 nM): 1.03
- RBNS R-value (protein concentration: 1000 nM): 1.01

Sequence: UUUGAA
- RBNS R-value (protein concentration: 250 nM): 0.988
- RBNS R-value (protein concentration: 500 nM): 1.05
- RBNS R-value (protein concentration: 1000 nM): 1.05

Sequence: UGUGAU
- RBNS R-value (protein concentration: 250 nM): 1.55
- RBNS R-value (protein concentration: 500 nM): 1.73
- RBNS R-value (protein concentration: 1000 nM): 1.39

Sequence: GAAUGU
- RBNS R-value (protein concentration: 250 nM): 0.918
- RBNS R-value (protein concentration: 500 nM): 1.01
- RBNS R-value (protein concentration: 1000 nM): 0.982

Sequence: GCACCU
- RBNS R-value (protein concentration: 250 nM): 1.21
- RBNS R-value (protein concentration: 500 nM): 1.11
- RBNS R-value (protein concentration: 1000 nM): 1.13

Sequence: GACACU
- RBNS R-value (protein concentration: 250 nM): 1.2
- RBNS R-value (protein concentration: 500 nM): 1.19
- RBNS R-value (protein concentration: 1000 nM): 1.14

Sequence: AAGCGC
- RBNS R-value (protein concentration: 250 nM): 1.03
- RBNS R-value (protein concentration: 500 nM): 1.06
- RBNS R-value (protein concentration: 1000 nM): 1.04

Sequence: GGCACA
- RBNS R-value (protein concentration: 250 nM): 1.05
- RBNS R-value (protein concentration: 500 nM): 1.05
- RBNS R-value (protein concentration: 1000 nM): 1.04

Sequence: GCCCGU
- RBNS R-value (protein concentration: 250 nM): 1.17
- RBNS R-value (protein concentration: 500 nM): 1.07
- RBNS R-value (protein concentration: 1000 nM): 1.13

Sequence: GCAUGC
- RBNS R-value (protein concentration: 250 nM): 1.01
- RBNS R-value (protein concentration: 500 nM): 0.974
- RBNS R-value (protein concentration: 1000 nM): 1

Sequence: GAGAAA
- RBNS R-value (protein concentration: 250 nM): 1.41
- RBNS R-value (protein concentration: 500 nM): 1.55
- RBNS R-value (protein concentration: 1000 nM): 1.45

Sequence: AACACA
- RBNS R-value (protein concentration: 250 nM): 0.942
- RBNS R-value (protein concentration: 500 nM): 1.02
- RBNS R-value (protein concentration: 1000 nM): 0.978

Sequence: ACACCC
- RBNS R-value (protein concentration: 250 nM): 1.53
- RBNS R-value (protein concentration: 500 nM): 1.28
- RBNS R-value (protein concentration: 1000 nM): 1.33

Sequence: AGAGUG
- RBNS R-value (protein concentration: 250 nM): 1.09
- RBNS R-value (protein concentration: 500 nM): 1.09
- RBNS R-value (protein concentration: 1000 nM): 1.05

Sequence: GGGGUG
- RBNS R-value (protein concentration: 250 nM): 1.1
- RBNS R-value (protein concentration: 500 nM): 1.02
- RBNS R-value (protein concentration: 1000 nM): 1.07

Sequence: GAUGCU
- RBNS R-value (protein concentration: 250 nM): 1.34
- RBNS R-value (protein concentration: 500 nM): 1.37
- RBNS R-value (protein concentration: 1000 nM): 1.24

Sequence: CUCCUA
- RBNS R-value (protein concentration: 250 nM): 0.889
- RBNS R-value (protein concentration: 500 nM): 0.834
- RBNS R-value (protein concentration: 1000 nM): 0.858

Sequence: ACUGCC
- RBNS R-value (protein concentration: 250 nM): 1
- RBNS R-value (protein concentration: 500 nM): 0.929
- RBNS R-value (protein concentration: 1000 nM): 0.986

Sequence: GUUGAC
- RBNS R-value (protein concentration: 250 nM): 1.01
- RBNS R-value (protein concentration: 500 nM): 0.99
- RBNS R-value (protein concentration: 1000 nM): 1.02

Sequence: AGAUGU
- RBNS R-value (protein concentration: 250 nM): 1.06
- RBNS R-value (protein concentration: 500 nM): 1.13
- RBNS R-value (protein concentration: 1000 nM): 1.05

Sequence: GUCGAG
- RBNS R-value (protein concentration: 250 nM): 0.954
- RBNS R-value (protein concentration: 500 nM): 0.931
- RBNS R-value (protein concentration: 1000 nM): 0.991

Sequence: AUGUGC
- RBNS R-value (protein concentration: 250 nM): 1.04
- RBNS R-value (protein concentration: 500 nM): 1.07
- RBNS R-value (protein concentration: 1000 nM): 1

Sequence: CCUCCC
- RBNS R-value (protein concentration: 250 nM): 1.06
- RBNS R-value (protein concentration: 500 nM): 0.981
- RBNS R-value (protein concentration: 1000 nM): 1.04

Sequence: GGCAUU
- RBNS R-value (protein concentration: 250 nM): 1.01
- RBNS R-value (protein concentration: 500 nM): 0.953
- RBNS R-value (protein concentration: 1000 nM): 0.972

Sequence: CUUGAA
- RBNS R-value (protein concentration: 250 nM): 1.1
- RBNS R-value (protein concentration: 500 nM): 1.09
- RBNS R-value (protein concentration: 1000 nM): 1.1

Sequence: UUUGAU
- RBNS R-value (protein concentration: 250 nM): 2.39
- RBNS R-value (protein concentration: 500 nM): 2.62
- RBNS R-value (protein concentration: 1000 nM): 1.95

Sequence: AAAAAG
- RBNS R-value (protein concentration: 250 nM): 1.2
- RBNS R-value (protein concentration: 500 nM): 1.37
- RBNS R-value (protein concentration: 1000 nM): 1.29

Sequence: AUUUGU
- RBNS R-value (protein concentration: 250 nM): 0.92
- RBNS R-value (protein concentration: 500 nM): 0.975
- RBNS R-value (protein concentration: 1000 nM): 0.913

Sequence: GAACUU
- RBNS R-value (protein concentration: 250 nM): 0.955
- RBNS R-value (protein concentration: 500 nM): 0.971
- RBNS R-value (protein concentration: 1000 nM): 0.985

Sequence: UUCUAC
- RBNS R-value (protein concentration: 250 nM): 0.96
- RBNS R-value (protein concentration: 500 nM): 0.873
- RBNS R-value (protein concentration: 1000 nM): 0.911

Sequence: GAUAGC
- RBNS R-value (protein concentration: 250 nM): 1.44
- RBNS R-value (protein concentration: 500 nM): 1.48
- RBNS R-value (protein concentration: 1000 nM): 1.3

Sequence: AACGUG
- RBNS R-value (protein concentration: 250 nM): 0.922
- RBNS R-value (protein concentration: 500 nM): 0.984
- RBNS R-value (protein concentration: 1000 nM): 0.974

Sequence: CCAUGG
- RBNS R-value (protein concentration: 250 nM): 1.07
- RBNS R-value (protein concentration: 500 nM): 1.01
- RBNS R-value (protein concentration: 1000 nM): 1.07

Sequence: GCCUCA
- RBNS R-value (protein concentration: 250 nM): 0.982
- RBNS R-value (protein concentration: 500 nM): 0.946
- RBNS R-value (protein concentration: 1000 nM): 1.02

Sequence: CAUGAG
- RBNS R-value (protein concentration: 250 nM): 1.06
- RBNS R-value (protein concentration: 500 nM): 1.07
- RBNS R-value (protein concentration: 1000 nM): 1.07

Sequence: ACCGAA
- RBNS R-value (protein concentration: 250 nM): 1.07
- RBNS R-value (protein concentration: 500 nM): 1.11
- RBNS R-value (protein concentration: 1000 nM): 1.09
